Source: PubChem BioAssay AID1159580 (chemical genetic matrix, 2015)
About 2,000 (36%) of roughly 5,500 compounds were called active. Roughly 18% stayed inconclusive and do not appear here. The list shows a part of the results. A number with no mark means an inactive call. Rule as the data show it: active = normalized growth mostly below about 0.91 (no sharp cut-off); inconclusive = no clear call, values can overlap the other calls; inactive = mostly above about 0.92.

Assay: chemical genetic growth profiling, strain panel (AID 1159580);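 also: tested at 20 µM; growth read once vehicle control cultures reached saturation at 30 °C; 1 = growth at the plate median or of vehicle wells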
Conditions: growth OD

What does the source list for `CC1=CC(=O)C(C(C)C)=CC1=O`?
normalized growth (S. cerevisiae deletion strains, locus YJR066W, strain TOR1, stronger effect = lower value): 0.903; normalized growth (S. cerevisiae deletion strains, locus YKL009W, strain mrt4, stronger effect = lower value): 0.936; normalized growth (S. cerevisiae deletion strains, locus YKL068W, stronger effect = lower value): 0.961; normalized growth (S. cerevisiae deletion strains, locus YKL085W, strain MDH1 (second series), stronger effect = lower value): 0.965; normalized growth (S. cerevisiae deletion strains, locus YKL085W, strain MDH1, stronger effect = lower value): 0.965; normalized growth (S. cerevisiae deletion strains, locus YKL160W, strain elf1, stronger effect = lower value): 0.951; normalized growth (S. cerevisiae deletion strains, locus YKL190W, strain CNB1, stronger effect = lower value): 0.946; normalized growth (S. cerevisiae deletion strains, locus YKR001C, strain vps1, stronger effect = lower value): 0.727 (active); normalized growth (S. cerevisiae deletion strains, locus YKR026C, strain gcn3, stronger effect = lower value): 0.903 (active); normalized growth (S. cerevisiae deletion strains, locus YKR091W, strain srl3, stronger effect = lower value): 0.999; normalized growth (S. cerevisiae deletion strains, locus YLL001W, strain dnm1, stronger effect = lower value): 1.01; normalized growth (S. cerevisiae deletion strains, locus YLL026W, stronger effect = lower value): 0.838 (active); normalized growth (S. cerevisiae deletion strains, locus YLL041C, strain sdh2, stronger effect = lower value): 0.95; normalized growth (S. cerevisiae deletion strains, locus YLR027C, strain aat2, stronger effect = lower value): 0.638 (active); normalized growth (S. cerevisiae deletion strains, locus YLR039C, strain RIC1, stronger effect = lower value): 0.691; normalized growth (S. cerevisiae deletion strains, locus YLR058C, strain SHM2, stronger effect = lower value): 0.946; normalized growth (S. cerevisiae deletion strains, locus YLR102C, strain apc9, stronger effect = lower value): 0.95; normalized growth (S. cerevisiae deletion strains, locus YLR113W, strain HOG1, stronger effect = lower value): 0.986; normalized growth (S. cerevisiae deletion strains, locus YLR221C, strain rsa3, stronger effect = lower value): 0.355 (active); normalized growth (S. cerevisiae deletion strains, locus YLR258W, strain gsy2, stronger effect = lower value): 0.902 (active); normalized growth (S. cerevisiae deletion strains, locus YLR262C, strain YPT6 (second series), stronger effect = lower value): 0.724 (active); normalized growth (S. cerevisiae deletion strains, locus YLR262C, strain YPT6, stronger effect = lower value): 0.643; normalized growth (S. cerevisiae deletion strains, locus YLR268W, strain sec22, stronger effect = lower value): 0.764 (active); normalized growth (S. cerevisiae deletion strains, locus YLR320W, strain mms22, stronger effect = lower value): 0.721 (active); normalized growth (S. cerevisiae deletion strains, locus YLR330W, strain CHS5, stronger effect = lower value): 0.648 (active); normalized growth (S. cerevisiae deletion strains, locus YLR342W, strain FKS1 (second series), stronger effect = lower value): 0.749 (active); normalized growth (S. cerevisiae deletion strains, locus YLR342W, strain FKS1, stronger effect = lower value): 1.01; normalized growth (S. cerevisiae deletion strains, locus YLR357W, strain rsc2, stronger effect = lower value): 0.632 (active); normalized growth (S. cerevisiae deletion strains, locus YLR370C, strain arc18, stronger effect = lower value): 1.01; normalized growth (S. cerevisiae deletion strains, locus YLR371W, strain rom2, stronger effect = lower value): 0.715 (active); normalized growth (S. cerevisiae deletion strains, locus YLR384C, strain iki3, stronger effect = lower value): 0.987; normalized growth (S. cerevisiae deletion strains, locus YLR418C, strain cdc73, stronger effect = lower value): 0.54 (active); normalized growth (S. cerevisiae deletion strains, locus YML016C, strain PPZ1, stronger effect = lower value): 0.978; normalized growth (S. cerevisiae deletion strains, locus YML032C, strain rad52, stronger effect = lower value): 0.89 (active); normalized growth (S. cerevisiae deletion strains, locus YML120C, strain ndi1, stronger effect = lower value): 0.13 (active); normalized growth (S. cerevisiae deletion strains, locus YML124C, strain tub3, stronger effect = lower value): 0.943; normalized growth (S. cerevisiae deletion strains, locus YMR058W, strain fet3, stronger effect = lower value): 0.759 (active); normalized growth (S. cerevisiae deletion strains, locus YMR078C, strain ctf18, stronger effect = lower value): 0.912; normalized growth (S. cerevisiae deletion strains, locus YMR125W, strain sto1, stronger effect = lower value): 0.397 (active); normalized growth (S. cerevisiae deletion strains, locus YMR129W, stronger effect = lower value): 0.839 (active); normalized growth (S. cerevisiae deletion strains, locus YMR205C, strain PFK2, stronger effect = lower value): 0.868 (active); normalized growth (S. cerevisiae deletion strains, locus YMR223W, strain ubp8, stronger effect = lower value): 0.847 (active); normalized growth (S. cerevisiae deletion strains, locus YMR231W, strain pep5, stronger effect = lower value): 1.01; normalized growth (S. cerevisiae deletion strains, locus YMR307W, strain GAS1, stronger effect = lower value): 0.49 (active); normalized growth (S. cerevisiae deletion strains, locus YNL067W, strain RPL9B, stronger effect = lower value): 0.925; normalized growth (S. cerevisiae deletion strains, locus YNL071W, strain lat1, stronger effect = lower value): 0.274 (active); normalized growth (S. cerevisiae deletion strains, locus YNL183C, strain NPR1, stronger effect = lower value): 0.892; normalized growth (S. cerevisiae deletion strains, locus YNL209W, strain ssb2, stronger effect = lower value): 1; normalized growth (S. cerevisiae deletion strains, locus YNL233W, strain BNI4, stronger effect = lower value): 0.657 (active); normalized growth (S. cerevisiae deletion strains, locus YNL248C, strain rpa49, stronger effect = lower value): 0.409 (active); normalized growth (S. cerevisiae deletion strains, locus YNL250W, strain rad50, stronger effect = lower value): 0.972; normalized growth (S. cerevisiae deletion strains, locus YNL271C, strain bni1, stronger effect = lower value): 0.917 (active); normalized growth (S. cerevisiae deletion strains, locus YNL298W, strain CLA4, stronger effect = lower value): 0.899 (active); normalized growth (S. cerevisiae deletion strains, locus YNL307C, strain MCK1, stronger effect = lower value): 0.589 (active); normalized growth (S. cerevisiae deletion strains, locus YNL322C, strain KRE1 (second series), stronger effect = lower value): 0.876 (active); normalized growth (S. cerevisiae deletion strains, locus YNR049C, strain mso1, stronger effect = lower value): 0.986; normalized growth (S. cerevisiae deletion strains, locus YNR052C, strain pop2, stronger effect = lower value): 0.922; normalized growth (S. cerevisiae deletion strains, locus YOL012C, strain htz1): 0.626; normalized growth (S. cerevisiae deletion strains, locus YOL147C, strain pex11, stronger effect = lower value): 0.872 (active); normalized growth (S. cerevisiae deletion strains, locus YOR001W, strain rrp6, stronger effect = lower value): 0.664 (active); normalized growth (S. cerevisiae deletion strains, locus YOR061W, strain CKA2, stronger effect = lower value): 0.98; normalized growth (S. cerevisiae deletion strains, locus YOR069W, strain VPS5, stronger effect = lower value): 0.961; normalized growth (S. cerevisiae deletion strains, locus YOR070C, strain gyp1, stronger effect = lower value): 0.976; normalized growth (S. cerevisiae deletion strains, locus YOR080W, strain dia2, stronger effect = lower value): 0.999; normalized growth (S. cerevisiae deletion strains, locus YOR083W, strain WHI5, stronger effect = lower value): 0.904; normalized growth (S. cerevisiae deletion strains, locus YOR106W, strain vam3, stronger effect = lower value): 0.72 (active); normalized growth (S. cerevisiae deletion strains, locus YOR136W, strain idh2, stronger effect = lower value): 0.924; normalized growth (S. cerevisiae deletion strains, locus YOR144C, strain elg1, stronger effect = lower value): 0.916 (active); normalized growth (S. cerevisiae deletion strains, locus YOR184W, strain ser1, stronger effect = lower value): 0.686 (active); normalized growth (S. cerevisiae deletion strains, locus YOR231W, strain MKK1, stronger effect = lower value): 0.967; normalized growth (S. cerevisiae deletion strains, locus YOR265W, strain rbl2, stronger effect = lower value): 0.997; normalized growth (S. cerevisiae deletion strains, locus YOR270C, strain vph1, stronger effect = lower value): 0.777; normalized growth (S. cerevisiae deletion strains, locus YOR290C, strain snf2, stronger effect = lower value): 0.844 (active); normalized growth (S. cerevisiae deletion strains, locus YOR316C, strain cot1, stronger effect = lower value): 0.949; normalized growth (S. cerevisiae deletion strains, locus YPL051W, strain arl3, stronger effect = lower value): 0.886 (active); normalized growth (S. cerevisiae deletion strains, locus YPL078C, strain atp4, stronger effect = lower value): 0.912; normalized growth (S. cerevisiae deletion strains, locus YPL106C, strain sse1, stronger effect = lower value): 0.923; normalized growth (S. cerevisiae deletion strains, locus YPL240C, strain hsp82, stronger effect = lower value): 0.837 (active); normalized growth (S. cerevisiae deletion strains, locus YPL241C, strain CIN2, stronger effect = lower value): 0.925 (active); normalized growth (S. cerevisiae deletion strains, locus YPL256C, strain CLN2, stronger effect = lower value): 0.964; normalized growth (S. cerevisiae deletion strains, locus YPR119W, strain clb2, stronger effect = lower value): 0.938; normalized growth (S. cerevisiae deletion strains, locus YPR141C, strain kar3, stronger effect = lower value): 0.941; normalized growth (S. cerevisiae deletion strains, locus YPR163C, strain tif3, stronger effect = lower value): 0.725 (active); normalized growth (S. cerevisiae deletion strains, locus YPR167C, strain met16, stronger effect = lower value): 0.916 (active); normalized growth (S. cerevisiae deletion strains, strain wtn01, stronger effect = lower value): 0.797 (active); normalized growth (S. cerevisiae strains, strain wild type, stronger effect = lower value): 0.579 (active)
